High-throughput results from PubChem BioAssay.
CYP2C9 inh: blocks human cytochrome P450 2C9 | CYP2C9 Supersomes, luciferin-H conversion, luminescence | P11712 | 20% of 96,000 active | AID 777 | inhibition, % at 5 µM;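 active means blocking of liver enzyme CYP2C9 beyond about 50% at 5 µM, limit read from the data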
Target sequence (P11712 whole entry, looked up): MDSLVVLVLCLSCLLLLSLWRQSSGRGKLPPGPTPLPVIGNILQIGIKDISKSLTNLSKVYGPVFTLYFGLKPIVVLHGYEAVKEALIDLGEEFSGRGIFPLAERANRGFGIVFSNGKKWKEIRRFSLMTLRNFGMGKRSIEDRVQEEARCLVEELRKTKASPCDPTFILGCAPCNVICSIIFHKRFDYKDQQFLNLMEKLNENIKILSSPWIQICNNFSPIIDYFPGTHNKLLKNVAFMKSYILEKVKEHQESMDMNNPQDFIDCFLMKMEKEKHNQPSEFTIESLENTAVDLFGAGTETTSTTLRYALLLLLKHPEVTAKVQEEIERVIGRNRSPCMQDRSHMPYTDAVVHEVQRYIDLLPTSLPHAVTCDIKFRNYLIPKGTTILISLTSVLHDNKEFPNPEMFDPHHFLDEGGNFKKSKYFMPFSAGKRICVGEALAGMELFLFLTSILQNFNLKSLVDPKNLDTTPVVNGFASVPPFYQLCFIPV
sEH inhibitor: inhibitors of human soluble epoxide hydrolase; recombinant human sEH enzymatic activity assay; AID 707; inhibition, % at 2 µM; 0.34% of 91,000 active; P34913; in the data active means inhibition above about 80%
sEH activator: activators of human soluble epoxide hydrolase. P34913. purified human sEH enzymatic activity, activator screen. activation, % at 2 µM. 0.04% of 91,000 active; in the data active means activation above about 37%
CYP2C9 activ: CYP2C9 (human) activation; 1.4% of 96,000 active; activation factor at 5 µM; AID 1024; recombinant CYP2C9, luciferin-H conversion, luminescence; stronger effect = higher value; factor 1 = untreated enzyme, 0 = blocked; P11712;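 active means activation factor of 2 or more for CYP2C9 at a 5 µM dose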;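 further: 0 = sulfaphenazole-blocked wells and 1 = vehicle-only wells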
CYP2C19 inh: human CYP2C19 inhibition | 21% of 96,000 active | CYP2C19 Supersomes, luciferin-H EGE luminescence, 30 min | inhibition, % at 5 µM | P33261;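 active means CYP2C19 inhibition above a set limit at 5 µM in the primary screen, cut at about 50% in these data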;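 further: plate controls were negative control wells for no effect and 2.5 mM tranylcypromine positive control for full effect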
CYP2C19 act: increases human CYP2C19 enzyme activity; activation factor at 5 µM; recombinant CYP2C19, luciferin-H EGE luminescence; stronger effect = higher value; 0 = fully inhibited enzyme, 1 = untreated enzyme; 96,000 tested, under 10 active; AID 1025; P33261;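 active means activation factor of at least 2 at 5 µM in the primary screen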;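 further: 0 = wells with 2.5 mM tranylcypromine and 1 = vehicle-only wells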
* hit, by the source's call; . = not tested or not shown. Hits are enriched below; roughly 27% of the tested compounds scored in any of these assays.

SMILES	CYP2C9 inh	sEH inhibitor	sEH activator	CYP2C9 activ	CYP2C19 inh	CYP2C19 act
Cc1ccc(NC(=O)CSc2nccn2Cc2ccccc2)cc1C	-96	7	-6	2*	34	0.7
COc1ccc(Cn2c(CCC(=O)Nc3ccc(C)cc3)nc3cccnc32)cc1	38	0	-3	0.6	61*	0.4
Cc1ccc(S(=O)(=O)NCCCOC(=O)Nc2ccncc2)cc1	100*	-11	11	0	92*	0.1
O=C(Nc1ccccc1Cl)N1CCN(c2ccccn2)CC1	.	8	-7	.	.	.
Cc1sc2nc(C(C)Nc3ccccc3N3CCOCC3)[nH]c(=O)c2c1C (configuration not stated)	54*	-17	16	0.5	35	0.7
O=C(NCc1ccco1)c1cc2c(s1)CSC2	56*	52	-52	0.4	32	0.7
CCCn1c2ccccc2c2nnc(SC(CC)C(=O)Nc3sc4c(c3C#N)CCCC4)nc21 (configuration not stated)	89*	2	-2	0.1	70*	0.3
CN(C)c1ccc(-n2cc3c(=O)n(C)c(=O)n(C)c3c2)cc1	76*	1	-2	0.2	46	0.5
C=CCn1c(SCC(=O)c2cc(C)n(Cc3cccs3)c2C)nnc1-c1ccncc1	36	.	.	0.6	44	0.6
Cc1ccc(S(=O)(=O)NC(C(=O)OCC(=O)NC(=O)c2cccn2C)C(C)C)cc1 (configuration not stated)	17	.	.	0.8	59*	0.4
NS(=O)(=O)c1ccc(CCNC(=O)C2CCCCN2S(=O)(=O)c2ccccc2)cc1 (configuration not stated)	66*	6	-4	0.3	13	0.9
CCCN1CCN(C(=O)C2CCN(S(=O)(=O)c3ccc4c(c3)oc(=O)n4C)CC2)CC1	-4	2	-1	1	-10	1.1
C=CCn1cc(C(=O)NCCOC)c(=O)c2cc(S(=O)(=O)N(CC)CC)ccc21	75*	4	-4	0.3	1	1
O=C(CCCOc1ccccc1)N1CCCc2ccccc21	32	-9	11	0.7	49	0.5
C=CCN1C(=O)CSC1=Nc1ccc(O)cc1	-32	12	-10	1.3	-9	1.1
Cc1ccc(NC(=O)CC(O)(C(F)(F)F)C(F)(F)F)cc1	20	2	-2	0.8	59*	0.4
O=C1C2C3c4ccccc4C(c4ccccc43)C2C(=O)N1c1cccc2cccnc12 (configuration not stated)	-2	6	-3	1	0	1
CC12CC3(C)CC(C)(C1)CC(C(=O)Nc1nn[nH]n1)(C2)C3	15	10	-7	0.9	54*	0.5
Cn1c(N)c(N2CCCCC2)c(=O)n(CC(=O)Nc2ccc(Cl)c(Cl)c2)c1=O	98*	5	-3	0	94*	0.1
O=C(NCc1ccc2c(c1)OCO2)C1CC(c2ccc(Cl)cc2)=NO1 (configuration not stated)	0	6	-8	1	26	0.7
COc1ccc(-c2nsc(C(=O)N(c3ccc(F)cc3)C(C(=O)NC3CCCC3)c3ccc(OC)cc3)c2N)cc1 (configuration not stated)	10	.	.	0.9	-6	1.1
Cc1ccccc1C(=O)NC(=S)Nc1ccc(Oc2ccc(Cl)cc2)cc1	34	2	1	0.7	15	0.8
CCOC(=O)C(=Cc1ccc(OCc2ccc([N+](=O)[O-])cc2)c(OC)c1)C(=O)OCC	53*	-8	8	0.5	-2	1
CCOC(=O)C1CCCN(C(=O)Cc2ccc(Cl)cc2)C1 (configuration not stated)	76*	9	-8	0.2	30	0.7
CCSc1nc2c(cnn2-c2ccc(C)cc2)c(=O)[nH]1	-19	.	.	1.2	0	1
SMILES	CYP2C9 inh	sEH inhibitor	sEH activator	CYP2C9 activ	CYP2C19 inh	CYP2C19 act
Cc1sc2ncn(CC(=O)NCCN3CCOCC3)c(=O)c2c1S(=O)(=O)N1CCC(C)CC1	-4	-4	3	1	-10	1.1
Cc1ccc(NC(=O)CSC(N)=O)cc1Cl	42	11	-11	0.6	30	0.7
CCOCCCNC(=S)NCCNc1nc2c(C)cccc2cc1C#N	-34	-6	8	1.3	35	0.7
CCCCN(CC)C(=O)c1n[nH]c(=O)c2ccccc12	26	1	-3	0.7	-25	1.3
CCc1nc(Sc2nc(C)cc(C)n2)c2oc3ccccc3c2n1	63*	-16	12	0.4	80*	0.2
CN1C(=O)c2cccc(NCCCCCCN3C(=O)c4ccccc4C3=O)c2C1=O	75*	-6	6	0.3	32	0.7
CCOC(=O)C1=C(C)NC(=O)C1CC(=O)Nc1ccccc1 (configuration not stated)	.	-1	2	.	.	.
O=C(Nc1ccncc1)c1ccc(F)cc1	61*	8	-7	0.4	88*	0.1
c1ccc(-n2nnc3cnccc32)cc1	0	.	.	1	14	0.9
Cc1ccc(CNC(=O)CCc2nc3ccccc3c(=O)[nH]2)cc1	6	.	.	0.9	-2	1
CCN(c1cccc(C)c1)c1ncnc2nc[nH]c12	-2	.	.	1	-6	1.1
CC12/C(=N/O)C3C4CC5C3/C(=N/O)C1C5C42 (configuration not stated)	8	11	-12	0.9	9	0.9
CCOC(=O)c1ccc(NC(=O)CCc2nc(-c3cccc(C)c3)no2)cc1	52*	12	-14	0.5	0	1
CNS(=O)(=O)c1cccc(C(=O)OC2CCCCC2=O)c1 (configuration not stated)	-12	-23	23	1.1	29	0.7
O=C(NCc1ccncc1)C1CCCCC1	42	8	-10	0.6	12	0.9
CCOC(=O)C1=C(C)NC(=O)C(C#N)C1c1ccncc1 (configuration not stated)	50*	27	-29	0.5	5	1
CC1(C(=O)NC2CCCC2)CCC(=O)N1Cc1ccc2c(c1)OCO2 (configuration not stated)	40	.	.	0.6	6	0.9
COC(=O)C1CCN(S(=O)(=O)Cc2ccccc2)CC1	-13	3	-5	1.1	63*	0.4
NC(=O)Nc1ccc(Oc2c(F)c(F)c(F)c(F)c2F)cc1	31	.	.	0.7	30	0.7
COc1ccc(OCCSc2ncccn2)cc1	37	-13	19	0.6	87*	0.1
Cc1ccc2c(c1)cc(CN(CCc1ccccc1)C(=O)N1CCOCC1)c1nnnn12	64*	-2	1	0.4	53*	0.5
COc1ccc(-c2nnc(SCC(=O)N3CCc4ccccc4C3)o2)cc1	13	-2	3	0.9	78*	0.2
O=C(Oc1nsnc1N1CCOCC1)N1CCOCC1	-9	-9	9	1.1	-9	1.1
